Hits are enriched below; roughly 5% of the tested compounds scored in any of these assays.
USP8 block: blocks human USP8 ubiquitin-rhodamine cleavage; 47,000 tested, 4.2% active; AID 1645853; P40818; inhibition, % at 20 µM; purified USP8, Ub-rhodamine cleavage fluorescence, 30 min
UCHL1 block: inhibitors of human UCHL1 deubiquitinase | P09936 | purified UCHL1, Ub-rhodamine cleavage fluorescence | inhibition, % at 20 µM | 47,000 tested, 0.2% active
USP7 block: blocks human USP7 ubiquitin-rhodamine cleavage | inhibition, % at 20 µM | AID 1645854 | 47,000 tested, 0.3% active | purified USP7, Ub-rhodamine cleavage fluorescence
Target sequence (Q93009 whole entry, looked up): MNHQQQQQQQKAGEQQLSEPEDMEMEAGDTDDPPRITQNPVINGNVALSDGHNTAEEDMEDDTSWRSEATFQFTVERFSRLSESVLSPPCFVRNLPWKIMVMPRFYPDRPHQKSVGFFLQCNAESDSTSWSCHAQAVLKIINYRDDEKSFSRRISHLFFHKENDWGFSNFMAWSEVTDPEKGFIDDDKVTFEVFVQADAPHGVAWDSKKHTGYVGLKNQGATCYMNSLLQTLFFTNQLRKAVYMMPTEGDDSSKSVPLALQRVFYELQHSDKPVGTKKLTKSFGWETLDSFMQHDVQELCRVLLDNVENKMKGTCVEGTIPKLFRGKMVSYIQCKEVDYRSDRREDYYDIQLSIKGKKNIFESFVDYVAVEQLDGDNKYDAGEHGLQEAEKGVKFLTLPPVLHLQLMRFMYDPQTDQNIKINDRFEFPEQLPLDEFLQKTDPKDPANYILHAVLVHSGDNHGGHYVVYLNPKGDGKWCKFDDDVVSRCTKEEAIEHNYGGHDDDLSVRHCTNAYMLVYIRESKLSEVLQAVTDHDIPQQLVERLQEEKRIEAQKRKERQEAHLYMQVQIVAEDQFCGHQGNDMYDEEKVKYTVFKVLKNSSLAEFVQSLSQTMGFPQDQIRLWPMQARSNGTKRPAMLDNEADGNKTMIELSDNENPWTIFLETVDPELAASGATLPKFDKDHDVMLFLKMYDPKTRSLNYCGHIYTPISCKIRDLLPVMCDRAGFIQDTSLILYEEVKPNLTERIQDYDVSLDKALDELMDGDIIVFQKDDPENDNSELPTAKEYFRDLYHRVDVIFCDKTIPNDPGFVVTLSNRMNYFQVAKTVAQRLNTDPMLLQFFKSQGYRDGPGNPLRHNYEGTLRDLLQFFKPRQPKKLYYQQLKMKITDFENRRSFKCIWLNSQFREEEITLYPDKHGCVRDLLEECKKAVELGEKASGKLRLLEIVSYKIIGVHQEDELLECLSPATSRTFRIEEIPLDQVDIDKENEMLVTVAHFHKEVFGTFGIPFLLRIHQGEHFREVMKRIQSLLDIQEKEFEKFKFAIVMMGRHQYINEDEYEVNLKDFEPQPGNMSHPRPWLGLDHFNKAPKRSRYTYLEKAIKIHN
USP10 block: human USP10 deubiquitinase inhibition; purified USP10, Ub-rhodamine fluorescence, 60 min; Q14694; inhibition, % at 20 µM; 47,000 tested, 1.1% active
* hit, by the source's call; . = no result shown. No stated cut-off is given here; in the data, active means inhibition above about 30%; inactive means the rest.

SMILES	USP8 block	UCHL1 block	USP7 block	USP10 block
COc1ccccc1S(=O)(=O)N1CCN2Cc3ccccc3N(C)CC2C1 (centres undefined)	-279	-46	-43	-5
CCOC(=O)c1cc2c(ccn2C)n1CC(=O)N(C1CCCCC1)C1CCCCC1	-34	-32	-33	-7
NC(=O)c1ccccc1NC(=O)COc1ccc2c(c1)oc(=O)c1ccccc12	55*	1	10	15
Cc1nnc(NC(=O)C(=O)c2cc(C)n(-c3ccc(Cl)cc3)c2C)s1	41*	5	6	2
O=c1cc(-c2cncc(Br)c2)nc(-c2ccccc2)[nH]1	34*	1	3	10
Cc1nc(C2CCCN2C(=O)c2ccccn2)nc2c1CCC(=O)N2CC1CCCCC1 (centres undefined)	-1	1	-7	-2
O=c1oc2c3c(c(Cl)cc2c2c1CCCC2)OCN(Cc1ccccc1)C3	82*	8	-16	5
Cn1cnnc1-c1cccc(NC(=O)Nc2cccc3ccccc23)c1	70*	1	1	-2
COc1cccc(CNC(=O)CCc2ccc3c(ccn3C)c2)c1	-7	-3	-5	-5
Cc1ccc(C)c(CN2C(=O)N(Cc3ccccc3)S(=O)(=O)c3ccccc32)c1	18	6	4	5
O=C(Cn1cc(S(=O)(=O)Cc2ccccc2)c2ccccc21)NCCC1=CCCCC1	-6	2	4	12
Cc1ccc2nc(-c3ccccc3O)c(NCCc3ccccc3)n2c1	80*	1	-8	7
Cc1cc(Nc2ccc(C)c(Cl)c2)n2nc(-c3cccnc3)nc2n1	10	0	3	-8
CN1CCN(CCNC(=O)c2cc3cn(C4CCCC4)cc3s2)CC1	-9	0	-5	-4
N#Cc1c(-c2ccc(F)cc2)c2c([nH]c1=O)-c1ccccc1OC2	65*	1	-7	16
COc1cccc(O[C@@H]2C[C@@H](NC(=O)c3cccc(F)c3)[C@H](O)[C@H]2O)c1	15	4	0	1
O=C(NCC(c1ccc(Cl)cc1)N1CCOCC1)c1cc(-c2ccccc2)on1 (centres undefined)	12	4	0	-2
Cc1ccc2[nH]c(=O)c(-c3nc4ccccn4c3NCc3ccccc3)cc2c1	1	4	9	24
COc1ccc(OC)c(NC(=O)CNC(=O)c2cc3c(OC)cccc3[nH]2)c1	30*	-1	9	2
Cc1ccc(C(=O)Nc2ncn(CC(=O)Nc3ccccc3)n2)cc1	15	1	4	0
CC(NC(=O)c1nc2n(n1)-c1ccccc1S(=O)(=O)N2)c1ccccc1 (centres undefined)	7	2	9	13
Cc1cccc(CNC(=O)Cn2c(=O)c(C)nc3cc(C)c(C)cc32)c1	32*	2	0	3
Clc1ccc(-c2cc3n(c2)CCc2cc4c(cc2-3)OCO4)cc1	70*	-8	-11	-8
COc1ccc(C)cc1NC(=O)CC(c1ccccc1C)n1cccc1 (centres undefined)	-12	1	2	3
Cc1ccc(S(=O)(=O)c2nnn3c2nc(NCc2ccc(F)cc2)c2ccccc23)cc1C	51*	0	5	-4
SMILES	USP8 block	UCHL1 block	USP7 block	USP10 block
CCCn1cc(-c2nc(-c3ccccn3)no2)c(=O)c2ccccc21	10	0	0	4
Cc1nc(Nc2ccc(Cl)cn2)sc1C(=O)NC1CCCC1	31*	-1	4	1
COc1ccc(NC(=O)c2ccccc2OCC(=O)Nc2ccccc2C(F)(F)F)c(C)c1	52*	-1	0	5
COc1ccccc1N1CCN(C(=O)c2ccc3c(=O)n(CCc4ccccc4)c(=O)[nH]c3c2)CC1	30	6	7	40*
CNC(=O)NC(=O)CSc1nnc(-c2ccc(Cl)cc2)o1	2	-1	2	3
CC(C)(NC(=O)Cc1ccccc1)c1nc2c(c(C(N)=O)n1)OCO2	-1	1	.	0
O=C(Cn1c(=O)[nH]c2c(-c3ccccc3)c[nH]c2c1=O)NCc1ccccc1Cl	41*	-8	15	0
CCc1ccc(NC(=O)N2CC[C@@H]3Oc4ccccc4S(=O)(=O)N(CC)[C@H]3CC2)cc1	-5	2	4	7
CCCc1nc2ccccc2n1CC(=O)N1CCc2ccccc21	5	1	3	0
Cc1ccc(Nc2nc(O)c(CC(=O)Nc3ccccc3C)s2)cc1C	90*	2	12	36*
CC1CCN(C(=O)c2ccc(CSc3nc4ccncc4n3Cc3ccccc3)cc2)CC1	-3	1	2	1
Cc1c(C#N)c2ccccc2n1CC(=O)NCc1ccc2c(c1)OCO2	60*	2	4	25
COc1ccc(OC(=O)CN(c2cccc(C(F)(F)F)c2)S(=O)(=O)c2ccccc2)cc1	-5	2	3	4
COc1ccc(CCNC(=O)CSc2nc3c(cnn3-c3ccc(C)cc3)c(=O)[nH]2)cc1OC	-3	-3	1	0
Cc1c(C)n(-c2ccc(Br)cn2)c2ncn(Cc3ccco3)c(=N)c12	1	0	5	-2
CN1[C@@H](CCC(=O)N2CCOCC2)CNC(=O)[C@@H]2[C@H]1CCN2Cc1ccc(F)cc1	43*	10	-24	0
COc1ccccc1NC(=O)COc1cc(CSc2ncccn2)ncc1OC	-61	3	2	0
CCCCC(=O)Nc1nnc(C2CC(=O)N(c3ccc(C)cc3)C2)s1 (centres undefined)	52*	0	3	4
Cc1ccc(-n2nc(C)c3c2NC(=O)CC3C(=O)c2cc3ccccc3o2)cc1 (centres undefined)	24	-1	3	33*
Cc1ccc2c(C)nc(Nc3ncc4c(n3)CC(c3ccco3)CC4=O)nc2c1 (centres undefined)	61*	9	12	10
COc1ccc(NC(=O)Cn2c(=O)n(-c3ccc(CC(=O)NCc4ccco4)cc3)c(=O)c3ccccc32)cc1Cl	75*	20	0	61*
Cc1ccc(CN2C(=O)N(Cc3ccccc3)S(=O)(=O)c3ccccc32)cc1	18	5	0	10
O=C1Nc2c(Cl)cc(Cl)cc2C1(O)c1sc(NC2CCCCC2)nc1-c1ccccc1 (centres undefined)	87*	-1	3	4
N#CCCc1c(-c2ccccc2)nc2[nH]c3ccccc3n2c1=O	39*	6	13	12
CC(=O)Nc1ccc(-n2cnc(C(=O)NC3CCCC3)c2)nc1	-9	0	0	0
O=C(COc1ccc2ccccc2c1)Nc1cccc2ccccc12	36*	4	9	13
CC(C)NC(=O)N1CCC2(CC1)CN(C(=O)c1ccc3[nH]ccc3c1)Cc1ccccc1O2	-7	2	2	3
O=C(c1ccc(Cl)cc1)N1CCC2(CC1)OC(C(=O)N1CCOCC1)Cn1ccnc12 (centres undefined)	-40	-3	0	-7
